Assay results as given in PMC5540273 (PLoS ONE, 2017).

Assays:
Conditions in all cases: concentration: 1 μM, replicates: in singlicate; n = 1
[1] = tested on: TYK2(JH2domain-pseudokinase)
TYRO3 = tested on: TYRO3
ULK1 = tested on: ULK1
ULK2 = tested on: ULK2
ULK3 = tested on: ULK3
VEGFR2 = tested on: T1, VEGFR2
T1 construct: gene KDR

VPS34 = tested on: T2, VPS34
T2 construct: gene PIK3C3

VRK2 = tested on: VRK2
WEE1 = tested on: WEE1
WEE2 = tested on: WEE2
WNK1 = tested on: WNK1
WNK2 = tested on: WNK2
WNK3 = tested on: WNK3
WNK4 = tested on: WNK4
YANK1 = tested on: T3, YANK1
T3 construct: gene STK32A

YANK2 = tested on: T4, YANK2
T4 construct: gene STK32B

YANK3 = tested on: T5, YANK3
T5 construct: gene STK32C

YES = tested on: T6, YES
T6 construct: gene YES1

YSK1 = tested on: T7, YSK1
T7 construct: gene STK25

YSK4 = tested on: T8, YSK4
T8 construct: gene MAP3K19
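Note: KINOMEscan kinase panel screen.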

| SMILES | %Inh [1] [%] | %Inh (TYRO3) [%] | %Inh (ULK1) [%] | %Inh (ULK2) [%] | %Inh (ULK3) [%] | %Inh (VEGFR2) [%] | %Inh (VPS34) [%] | %Inh (VRK2) [%] | %Inh (WEE1) [%] | %Inh (WEE2) [%] | %Inh (WNK1) [%] | %Inh (WNK2) [%] | %Inh (WNK3) [%] | %Inh (WNK4) [%] | %Inh (YANK1) [%] | %Inh (YANK2) [%] | %Inh (YANK3) [%] | %Inh (YES) [%] | %Inh (YSK1) [%] | %Inh (YSK4) [%] |
| --- | --- | --- | --- | --- | --- | --- | --- | --- | --- | --- | --- | --- | --- | --- | --- | --- | --- | --- | --- | --- |
| COc1cc(Nc2nccc(N3CCC(NC(=O)c4cc5ccccc5s4)C3)n2)cc(OC)c1OC (centres unmarked) [GSK1379760] | 6 | 0 | 1 | 0 | 64 | 0 | 33 | 20 | 8 | 0 | 0 | 0 | 30 | 11 | 13 | 11 | 0 | 8 | 17 | 0 |
| COc1ccc(CNC(=O)NC2CCN(c3ccnc(Nc4ccc(F)cc4)n3)CC2)cc1 [GSK1379788] | 35 | 0 | 0 | 0 | 0 | 0 | 17 | 14 | 39 | 0 | 0 | 7 | 23 | 27 | 7 | 0 | 0 | 0 | 0 | 14 |
| Cn1cc(-c2ccc3c(c2)CCN3C(=O)Cc2cccc(Cl)c2)c2c(N)ncnc21 [GSK2606590] | 13 | 0 | 11 | 0 | 18 | 49 | 1 | 0 | 0 | 0 | 13 | 18 | 25 | 5 | 10 | 0 | 21 | 21 | 18 | 98.2 |
| O=C(Nc1cccc(-c2nn3ncccc3c2-c2ccnc(Nc3ccccc3)n2)c1)c1c(F)cccc1F [GSK198271] | 0 | 100 | 22 | 0 | 6 | 80 | 0 | 0 | 40 | 0 | 2 | 60 | 0 | 0 | 63 | 38 | 18 | 99.5 | 20 | 18 |
| CN(c1ccc(NC(=O)Nc2cc(C(F)(F)F)ccc2F)cc1)c1ccnc(Nc2ccc(S(N)(=O)=O)cc2)n1 [GW809893] | 12 | 77 | 17 | 3 | 76 | 88 | 4 | 0 | 0 | 11 | 6 | 0 | 0 | 0 | 17 | 0 | 17 | 80 | 100 | 99.1 |
| Cl.c1ccc(-c2ccc3c(Nc4ccc5[nH]ncc5c4)ccnc3c2)nc1 [GW440137] | 32 | 0 | 12 | 0 | 11 | 66 | 0 | 0 | 0 | 5 | 11 | 14 | 19 | 28 | 3 | 1 | 7 | 14 | 9 | 51 |
| CC(=O)Nc1nc2cnc(Nc3cc(NC(=O)c4cccc(C5(C#N)CC5)c4Cl)ccc3C)nc2s1 | 0 | 15 | 0 | 6 | 0 | 40 | 22 | 0 | 0 | 32 | 0 | 0 | 0 | 0 | 0 | 12 | 25 | 82 | 0 | 0 |
| COc1ccc(-c2coc3ccc(-c4nnc(SCc5ccc(OC)c(C(F)(F)F)c5)o4)cc23)cc1 | 1 | 16 | 0 | 6 | 16 | 17 | 11 | 0 | 0 | 0 | 0 | 31 | 0 | 4 | 10 | 0 | 0 | 12 | 0 | 20 |
| COc1cc(Nc2nccc(-c3c(-c4cccc(NC(=O)c5c(F)cccc5F)c4)nn4ccccc34)n2)cc(OC)c1OC [GSK323521] | 0 | 0 | 0 | 0 | 18 | 0 | 12 | 0 | 0 | 6 | 27 | 59 | 54 | 19 | 11 | 0 | 14 | 8 | 3 | 93.6 |
| CN1CCN(Cc2cccc(-c3ccc4c(Nc5ccc(Oc6ccccc6)cc5)ccnc4c3)c2)CC1 [GW578342] | 5 | 12 | 0 | 0 | 2 | 16 | 0 | 26 | 0 | 0 | 0 | 15 | 31 | 49 | 3 | 0 | 0 | 88 | 12 | 0 |
